Measured values: PubChem BioAssay AID1159580 (chemical genetic matrix, 2015)
Out of some 5,500 compounds screened, about 2,000 (36%) were called active. Roughly 18% stayed inconclusive and do not appear here. No stated cut-off is given here; in the data, active means normalized growth mostly below about 0.91 (no sharp cut-off); inconclusive means no clear call, values can overlap the other calls; inactive means mostly above about 0.92. The list shows a part of the results.

Experiment: chemical genetic growth profiling, strain panel (AID 1159580);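 further: tested at 20 µM; growth read once vehicle control cultures reached saturation at 30 °C; 1 = growth at the plate median or of vehicle wells; lower values mean less growth of the strain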
Settings: S. cerevisiae deletion strains, growth OD

Measured: normalized growth

CC(=O)Oc1c(C)cccc1C(=O)O
inactive: locus YAL013W, strain DEP1, active compounds read low 1.01 | locus YAL021C, strain ccr4, active compounds read low 0.989 | locus YAL026C, strain drs2, active compounds read low 1.01 | locus YAL030W, strain snc1, active compounds read low 0.992 | locus YBL061C, strain skt5, active compounds read low 1.01 | locus YBR009C, strain hhf1, active compounds read low 1.01 | locus YBR021W, strain FUR4, active compounds read low 0.989 | locus YBR023C, strain chs3, active compounds read low 1 | locus YBR171W, strain sec66, active compounds read low 1.02 | locus YBR229C, strain ROT2, active compounds read low 0.988 | locus YBR231C, strain swc5, active compounds read low 1.02 | locus YBR279W, strain paf1, active compounds read low 1.01 | locus YCL011C, strain gbp2, active compounds read low 1.01 | locus YCL016C, strain dcc1, active compounds read low 0.998 | locus YCL029C, strain bik1, active compounds read low 1.01 | locus YCL061C, strain MRC1, active compounds read low 1.01 | locus YCL069W, strain vba3, active compounds read low 1.01 | locus YCR088W, strain abp1, active compounds read low 1.02 | locus YDL005C, strain med2, active compounds read low 1.02 | locus YDL035C, strain GPR1, active compounds read low 1.01 | locus YDL040C, strain nat1, active compounds read low 1 | locus YDL074C, strain BRE1, active compounds read low 1 | locus YDL101C, strain DUN1, active compounds read low 1.01 | locus YDL134C, strain PPH21, active compounds read low 1.01 | locus YDL185W, strain tfp1, active compounds read low 0.999 | locus YDL192W, strain arf1, active compounds read low 1.02 | locus YDR001C, strain nth1, active compounds read low 1.01 | locus YDR069C, strain doa4, active compounds read low 1.01 | locus YDR101C, strain arx1, active compounds read low 1.02 | locus YDR137W, strain rgp1, active compounds read low 0.985 | locus YDR150W, strain NUM1, active compounds read low 1.01 | locus YDR159W, strain sac3, active compounds read low 0.981 | locus YDR162C, strain NBP2, active compounds read low 1 | locus YDR195W, strain ref2 0.994 | locus YDR297W, strain sur2, active compounds read low 0.987 | locus YDR318W, strain mcm21, active compounds read low 1.02 | locus YDR334W, strain swr1, active compounds read low 1.01 | locus YDR335W, strain msn5, active compounds read low 0.989 | locus YDR388W, active compounds read low 1.01 | locus YDR392W, strain spt3, active compounds read low 0.957 | locus YDR502C, strain sam2, active compounds read low 1.02 | locus YEL003W, strain gim4, active compounds read low 1.03 | locus YEL037C, strain rad23, active compounds read low 1.02 | locus YEL061C, strain CIN8 (second series), active compounds read low 1.01 | locus YEL061C, strain CIN8, active compounds read low 0.995 | locus YER015W, strain faa2, active compounds read low 1.01 | locus YER016W, strain bim1, active compounds read low 0.984 | locus YER110C, active compounds read low 1.02 | locus YER111C, strain swi4, active compounds read low 1.02 | locus YER155C, strain BEM2 (second series), active compounds read low 1.01 | locus YER155C, strain BEM2, active compounds read low 1.01 | locus YER167W, strain BCK2, active compounds read low 1.01 | locus YFR010W, strain ubp6, active compounds read low 1.02 | locus YGL078C, strain dbp3, active compounds read low 1.01 | locus YGL086W, strain mad1, active compounds read low 1.01 | locus YGL167C, strain pmr1, active compounds read low 1.01 | locus YGL173C, strain kem1, active compounds read low 1.02 | locus YGL227W, strain vid30, active compounds read low 1.01 | locus YGL240W, strain doc1, active compounds read low 0.971 | locus YGL248W, strain PDE1, active compounds read low 1.01 | locus YGL253W, strain hxk2, active compounds read low 1.01 | locus YGR078C, strain PAC10, active compounds read low 1 | locus YGR135W, strain pre9, active compounds read low 1 | locus YGR229C, strain SMI1, active compounds read low 1.02 | locus YGR252W, strain gcn5, active compounds read low 1 | locus YHR013C, strain ard1, active compounds read low 1.01 | locus YHR027C, strain rpn1, active compounds read low 0.991 | locus YHR030C, strain SLT2, active compounds read low 1.01 | locus YHR079C, strain IRE1 (second series), active compounds read low 1 | locus YHR094C, strain hxt1, active compounds read low 1.01 | locus YHR129C, strain ARP1, active compounds read low 1.01 | locus YHR142W, strain chs7, active compounds read low 1.02 | locus YHR200W, strain rpn10, active compounds read low 1.02 | locus YIL066C, strain RNR3, active compounds read low 1.01 | locus YIL073C, strain SPO22, active compounds read low 1.05 | locus YIL125W, strain kgd1, active compounds read low 1.01 | locus YIR030C, strain dcg1, active compounds read low 1.01 | locus YJL092W, strain hpr5, active compounds read low 1.01 | locus YJL095W, strain BCK1 (second series), active compounds read low 0.977 | locus YJL095W, strain BCK1, active compounds read low 1.01 | locus YJL115W, strain asf1, active compounds read low 1.02 | locus YJL129C, strain trk1, active compounds read low 1.04 | locus YJL134W, strain LCB3, active compounds read low 1.01 | locus YJL154C, strain vps35, active compounds read low 1 | locus YJL164C, strain tpk1, active compounds read low 0.997 | locus YJL166W, strain qcr8, active compounds read low 1 | locus YJL168C, strain set2, active compounds read low 1.01 | locus YJL187C, strain SWE1 (second series), active compounds read low 1.01 | locus YJL187C, strain SWE1, active compounds read low 0.983
